The source of these data is PubChem BioAssay.

The inhibition is the change of the read-out against control, counted positive when it falls.

A short description of experiment [1]: antimalarial activity against Dd2 strain (AID 2302;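 active means growth inhibition above 50% at the single 2 µM test dose, taken to imply half-maximal potency below 2 µM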;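 further: 0% = DMSO untreated growth and 100% = chloroquine plus artemisinin killed control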). Conditions: P. falciparum Dd2 in RBCs, LDH growth readout, 72 h; at 2 µM; active compounds read high.
Experiment [2] in a line: HepG2 cytotoxicity, primary screen, cytotoxicity control for P. falciparum antimalarial project, cell-based, ATP luminescence (AID 2303;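 active means inhibition above 50%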;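 further: 0% = DMSO wells and 100% = digitonin-killed cells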). Conditions: HepG2 viability, 24-48 h, at 10 µM, active compounds read high.
In experiment [3] the target is L-lactate dehydrogenase (Plasmodium falciparum (isolate CDC / Honduras)) (UniProt Q27743). The experiment can be described thus: PfLDH activity inhibition – cell lysate, 3D7 strain, counter-screen for P. falciparum growth inhibition project (AID 2304).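 Further: 0% = vehicle and 100% = reference inhibitor.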 Conditions: P. falciparum 3D7 crude extract, LDH APAD/NBT absorbance; at 2 µM; active compounds read high. (In general: A counterscreen serves to expose hits that act by an unwanted route or on another target.)

Experiment [4] is described as follows: inhibition of 3D7 malaria parasite growth – strain 3D7 (AID 2306).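 Further: 0% = DMSO wells and 100% = chloroquine plus artemisinin control wells.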 To be noted: P. falciparum 3D7 erythrocytic growth, LDH absorbance, 72 h; at 2 µM; active compounds read high.
The target of experiment [5] is Calcium-dependent protein kinase 1 (Plasmodium falciparum (isolate 3D7)) (UniProt P62344). The experiment can be described thus: PfCDPK1 kinase inhibitors, biochemical, TCAMS library (AID 1159585; cut-off not given, nearly all actives have IC50 up to about 0.98 µM;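 further: inhibitors leave more ATP so luminescence rises with inhibition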). To be noted: recombinant PfCDPK1, Kinase-Glo ATP depletion luminescence. (In general: In Kinase-Glo more light means more ATP remaining.)
In experiment [6] the target is Plasmodium falciparum protein kinase 6 (PK6, PF3D7_1337100) (UniProt Q8IDW1). In words: PfPK6 kinase inhibitors, biochemical, TCAMS library (AID 1159586). To be noted: recombinant PfPK6, Kinase-Glo ATP depletion luminescence.
Experiment [7] concerns the target Protein kinase 7 (PK7), Plasmodium falciparum 3D7 (PF3D7_0213400) (UniProt Q7YTF7). In words: inhibition of Plasmodium PK7 catalytic activity – biochemical, TCAMS antimalarial set, Kinase-Glo luminescence (AID 1159587). To be noted: recombinant PfPK7, Kinase-Glo ATP depletion luminescence.
For experiment [8], the target named is Calcium-dependent protein kinase 4 (Plasmodium falciparum (isolate 3D7)) (UniProt Q8IBS5). The experiment can be described thus: PfCDPK4 kinase inhibitors, biochemical, TCAMS library (AID 1159588; cut-off not given, nearly all actives have IC50 up to about 0.91 µM). To be noted: recombinant PfCDPK4, Kinase-Glo ATP depletion luminescence.

SMILES strings stand for the structures. For part of these data: Potency and affinity values are given separately. Calls of active or inactive are those of the source. Unless noted, how the calls were made is not given here.

Plasmodium falciparum protein kinase 6 (PK6, PF3D7_1337100), sequence (Q8IDW1 1-305): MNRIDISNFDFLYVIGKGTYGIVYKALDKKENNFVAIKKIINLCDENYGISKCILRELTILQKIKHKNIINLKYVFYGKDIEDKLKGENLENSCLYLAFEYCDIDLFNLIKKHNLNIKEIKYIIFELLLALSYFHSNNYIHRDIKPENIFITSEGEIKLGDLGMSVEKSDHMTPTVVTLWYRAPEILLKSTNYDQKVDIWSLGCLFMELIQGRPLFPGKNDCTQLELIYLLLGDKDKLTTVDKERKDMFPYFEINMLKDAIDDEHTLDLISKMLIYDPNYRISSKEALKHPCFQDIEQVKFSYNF
Calcium-dependent protein kinase 4 (Plasmodium falciparum (isolate 3D7)), sequence (Q8IBS5 whole entry, looked up): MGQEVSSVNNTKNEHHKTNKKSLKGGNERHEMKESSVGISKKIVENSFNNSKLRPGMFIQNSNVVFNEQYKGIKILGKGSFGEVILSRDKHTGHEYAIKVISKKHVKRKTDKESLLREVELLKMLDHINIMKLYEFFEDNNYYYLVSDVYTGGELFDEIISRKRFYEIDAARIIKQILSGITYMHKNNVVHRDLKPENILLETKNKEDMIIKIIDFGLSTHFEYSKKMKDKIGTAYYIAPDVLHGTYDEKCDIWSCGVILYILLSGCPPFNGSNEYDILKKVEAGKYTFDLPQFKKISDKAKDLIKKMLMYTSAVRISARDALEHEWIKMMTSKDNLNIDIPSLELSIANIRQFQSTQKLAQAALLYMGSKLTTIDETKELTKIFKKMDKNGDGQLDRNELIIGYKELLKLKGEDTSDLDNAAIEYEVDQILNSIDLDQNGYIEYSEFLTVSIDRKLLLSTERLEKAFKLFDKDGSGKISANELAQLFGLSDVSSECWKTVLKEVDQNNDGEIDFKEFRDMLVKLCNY
L-lactate dehydrogenase (Plasmodium falciparum (isolate CDC / Honduras)), sequence (Q27743 whole entry, looked up): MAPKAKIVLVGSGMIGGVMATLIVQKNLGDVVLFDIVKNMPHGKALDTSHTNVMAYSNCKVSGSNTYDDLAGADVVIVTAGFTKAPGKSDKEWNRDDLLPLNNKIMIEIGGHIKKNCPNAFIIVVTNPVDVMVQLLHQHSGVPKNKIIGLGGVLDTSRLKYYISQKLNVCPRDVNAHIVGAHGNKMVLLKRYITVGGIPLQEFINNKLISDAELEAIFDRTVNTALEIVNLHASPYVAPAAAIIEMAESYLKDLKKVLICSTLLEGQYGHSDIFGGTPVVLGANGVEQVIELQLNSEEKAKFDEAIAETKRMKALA
Calcium-dependent protein kinase 1 (Plasmodium falciparum (isolate 3D7)), sequence (P62344 whole entry, looked up): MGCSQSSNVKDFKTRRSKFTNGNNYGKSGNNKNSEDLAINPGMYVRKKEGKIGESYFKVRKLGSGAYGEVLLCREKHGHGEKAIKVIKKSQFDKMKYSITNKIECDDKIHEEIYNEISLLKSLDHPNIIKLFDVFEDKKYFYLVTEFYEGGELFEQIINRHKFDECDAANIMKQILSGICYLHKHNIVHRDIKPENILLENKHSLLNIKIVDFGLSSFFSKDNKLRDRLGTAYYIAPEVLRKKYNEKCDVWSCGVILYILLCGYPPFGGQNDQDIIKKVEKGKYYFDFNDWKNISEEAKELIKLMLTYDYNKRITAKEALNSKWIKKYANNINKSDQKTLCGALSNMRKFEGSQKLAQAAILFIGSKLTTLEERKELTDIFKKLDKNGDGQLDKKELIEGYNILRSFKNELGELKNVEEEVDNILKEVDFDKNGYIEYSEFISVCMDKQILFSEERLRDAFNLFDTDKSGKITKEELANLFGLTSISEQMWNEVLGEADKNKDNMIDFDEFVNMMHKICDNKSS
Protein kinase 7 (PK7), Plasmodium falciparum 3D7 (PF3D7_0213400), sequence (Q7YTF7 1-343): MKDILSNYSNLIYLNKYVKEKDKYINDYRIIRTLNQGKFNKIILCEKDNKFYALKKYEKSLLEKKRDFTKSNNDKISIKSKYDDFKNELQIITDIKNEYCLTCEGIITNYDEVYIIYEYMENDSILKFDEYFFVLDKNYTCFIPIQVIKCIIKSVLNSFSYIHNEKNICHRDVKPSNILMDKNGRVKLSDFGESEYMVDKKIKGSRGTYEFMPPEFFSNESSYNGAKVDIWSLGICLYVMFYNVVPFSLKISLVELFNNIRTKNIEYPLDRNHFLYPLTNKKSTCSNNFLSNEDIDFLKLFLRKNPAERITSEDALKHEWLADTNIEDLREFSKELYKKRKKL

With `CN1CCN(CCCN(Cc2cccc(-c3ccc(CNC4CCCC4)cc3)c2)C(=O)/C=C/c2ccccc2)CC1`, the growth inhibition was 96% (active) in experiment [1] and 98% (active) in experiment [4]. Moreover, the results for the inhibition in experiment [2] and in experiment [3] were 62% (active) and -2% (inactive), respectively. For the same compound, the outcome in experiment [5], in experiment [6], in experiment [7] and in experiment [8] was inactive.

Turning to `Cn1c(N)c(N=O)c(=O)[nH]c1=O`, the figures for the growth inhibition in experiment [1] and in experiment [4] were 82% (active) and 97% (active), respectively. The inhibition was 58% (active) in experiment [2] and 0% (inactive) in experiment [3]. The result in experiment [5], in experiment [6], in experiment [7] and in experiment [8] was inactive.

As to `CC(C)CNCc1ccc(-c2cccc(CN(CCN(C)C)C(=O)NCCc3ccccc3)c2)cc1`, the growth inhibition in experiment [1] was 37% (inactive); in experiment [4], 91% (active). Further, the inhibition in experiment [2] was 33% (inactive); in experiment [3], -6% (inactive). Further, the outcome in experiment [5], in experiment [6], in experiment [7] and in experiment [8] was inactive.
